# Assay outcomes (PubChem)
# A selection: hits, their analogues and other compounds. The true share with any hit is near 4%.
# DENV2 CPE rescue = DENV2-induced cell death inhibition. CPE inhibition, % at 9.99 µM. DENV2-infected cells, cytopathic effect rescue, plate reader. hit rate 1.7% among 350,000; in the data active = CPE inhibition above about 20%, passing the limit was not always enough; tested in BHK-21 cells;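 note: 0% = median of neutral control wells and 100% = median of positive control wells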
# RAD52 inh = RAD52 (human) annealing inhibition. recombinant RAD52 DNA annealing, FRET fluorescence. hit rate 0.46% among 360,000. P43351. AID 651710. inhibition, % at 18.7 µM;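 active = every replicate showing at least 50% inhibition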
# ERAP1 inh = inhibitors of human ERAP1 aminopeptidase; recombinant ERAP1, Leu-AMC fluorescence, 60 min; hit rate 0.15% among 340,000; Q9NZ08; inhibition, % at 10.7 µM;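 active = mean replicate inhibition of at least 30%, or all replicates individually reaching that 30% level; inactive = mean below 30% and not every replicate reaching it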;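 note: 0% = neutral control wells and 100% = L-leucinethiol positive control wells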
# Target sequence (Q9NZ08 whole entry, looked up): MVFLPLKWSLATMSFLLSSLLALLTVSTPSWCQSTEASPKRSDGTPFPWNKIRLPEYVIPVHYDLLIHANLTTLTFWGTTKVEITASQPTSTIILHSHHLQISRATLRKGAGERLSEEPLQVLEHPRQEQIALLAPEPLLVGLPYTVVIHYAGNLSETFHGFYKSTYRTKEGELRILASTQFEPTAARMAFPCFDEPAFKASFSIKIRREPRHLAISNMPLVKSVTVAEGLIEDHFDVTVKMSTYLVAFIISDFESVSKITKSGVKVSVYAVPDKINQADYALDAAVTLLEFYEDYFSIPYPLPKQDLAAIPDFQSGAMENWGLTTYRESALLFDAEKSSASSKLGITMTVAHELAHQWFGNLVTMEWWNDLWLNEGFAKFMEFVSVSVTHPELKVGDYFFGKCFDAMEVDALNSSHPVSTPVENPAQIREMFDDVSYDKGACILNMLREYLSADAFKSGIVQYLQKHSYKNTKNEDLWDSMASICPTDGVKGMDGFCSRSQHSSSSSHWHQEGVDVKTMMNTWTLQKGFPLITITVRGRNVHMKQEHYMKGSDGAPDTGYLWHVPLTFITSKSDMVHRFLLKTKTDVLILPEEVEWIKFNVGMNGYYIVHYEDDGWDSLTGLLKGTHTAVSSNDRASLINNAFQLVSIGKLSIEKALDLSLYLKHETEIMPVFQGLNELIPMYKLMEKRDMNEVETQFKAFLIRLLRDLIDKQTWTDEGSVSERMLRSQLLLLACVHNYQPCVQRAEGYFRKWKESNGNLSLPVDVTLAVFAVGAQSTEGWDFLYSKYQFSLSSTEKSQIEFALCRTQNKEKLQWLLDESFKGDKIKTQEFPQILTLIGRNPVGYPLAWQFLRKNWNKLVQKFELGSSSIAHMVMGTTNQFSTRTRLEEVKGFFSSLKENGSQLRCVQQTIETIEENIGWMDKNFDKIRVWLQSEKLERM
# AF4-AF9 inh = inhibitors of human MLL-AF4/AF9 interaction; P42568; AlphaScreen, biotin-AF4 peptide binding to FLAG-AF9; inhibition, % at 10 µM; hit rate 0.47% among 350,000;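 active = every replicate reaching a set inhibition limit, whatever the replicate mean, cut at about 25% in these data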;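 note: 0% = plate neutral control median and 100% = total signal loss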
# FGF22 binding = shifts melting point of recombinant human FGF22. Q9HCT0. recombinant FGF22 thermal shift, SYPRO orange fluorescence; percent of sucrose octasulfate shift, DMSO zero. activity (Tm shift, normalised), % at 9.99 µM. hit rate 1.5% among 340,000. AID 651658;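 active = mean Tm shift, scaled 0 neutral to 100 positive control, at about 1.3% or above, every replicate too, limit read from the data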
# An asterisk follows results filed as active; nt = not tested or not shown.
SMILES,DENV2 CPE rescue,RAD52 inh,ERAP1 inh,AF4-AF9 inh,FGF22 binding
C[C@H](CO)N1C[C@H](C)[C@@H](CN(C)Cc2ccccc2)Oc2ccc(N(C)C)cc2C1=O,-1,-3,0,-4,0
C[C@@H]1CN([C@@H](C)CO)C(=O)c2cccc(NC(=O)NC3CCCCC3)c2O[C@H]1CN(C)Cc1ccc(C(F)(F)F)cc1,8,5,1,1,-1
Cc1noc(C)c1S(=O)(=O)Nc1ccc2c(c1)C(=O)N([C@@H](C)CO)C[C@H](C)[C@@H](CN(C)S(=O)(=O)c1ccccc1)OCCCC[C@@H](C)O2,-7,-39,1,4,0
C[C@H](CO)N1C[C@H](C)[C@@H](CN(C)Cc2ccc(Oc3ccccc3)cc2)Oc2c(NS(=O)(=O)c3ccc(F)cc3)cccc2C1=O,39*,25,-2,4,-1
COc1ccc(NC(=O)N[C@H]2CC[C@H](CCn3cc(C4(O)CCCC4)nn3)O[C@H]2CO)cc1,-3,-9,4,-1,0
O=C(/C=C/c1cccc([N+](=O)[O-])c1)Nc1cccc(NC(=O)c2cccs2)c1,4,5,3,0,1.7*
CCN(CC)c1ccc(CNc2ccc3c(c2)ncn3CC)cc1,-5,5,7,45*,0
N#CCC(=O)Nc1ccc(C(F)(F)F)cc1N1CCOCC1,-3,-4,-1,-1,44*
CCC(=O)Nc1ccc2c(c1)OC[C@H](C)N(C(=O)CC)C[C@H](C)[C@@H](OC)CN(C)C2=O,35*,-8,2,-3,nt
C[C@@H]1CN([C@@H](C)CO)C(=O)c2c(c3ccccc3n2C)-c2ccccc2CO[C@H]1CN(C)Cc1ccc2c(c1)OCCN2C,-9,28,-3,39*,0
CC(C)c1ccc(/C=N/NC(=O)c2cccc(S(=O)(=O)N3CCOCC3)c2)cc1,-2,-6,-5,-8,44*
Cc1ccc(Cc2c(C)nc3nc(SCC(=O)NCCCN4CCCCCC4)nn3c2C)cc1,-2,32,4,33*,0
Cn1cccc2[nH]c(=O)nc1-2,10,-9,89*,-60,0
CCC(=O)N1CCCCN2[C@H](CO)[C@H](c3ccc(C#Cc4cccnc4)cc3)[C@@H]2C1,-5,4,2,-4,0
O=C(NC1CCCCC1)N1CC(=O)N2[C@H](CO)[C@@H](c3ccc(-c4ccccc4)cc3)[C@H]2C1,-6,7,-1,-2,nt
CCCNC(=O)C[C@H]1C[C@H]2c3cc(NC(=O)NC4CCCC4)ccc3O[C@H]2[C@@H](CO)O1,6,-1,0,0,0
O=C(COc1ccc2c(-c3ccccc3)cc(=O)oc2c1)NC1CCS(=O)(=O)C1 (stereo not given),143*,-18,-2,nt,0
C[C@H](O)C#Cc1cnc2c(c1)C(=O)N([C@@H](C)CO)C[C@@H](C)[C@H](CN(C)CC1CCCCC1)O2,-2,-7,nt,2,0
C/C=C/c1ccc([C@@H]2[C@@H](CO)N3C(=O)CN(C(=O)c4cnccn4)C[C@@H]23)cc1,59*,-10,-1,0,nt
N#C[C@@H]1[C@H](c2ccccc2-c2ccccc2)[C@@H](CO)N1C(=O)NC1CCCCC1,45*,17,-3,0,0
CCC(=O)N1[C@H](CO)[C@@H]2c3ccccc3N(C(=O)c3ccccc3F)C[C@@H]21,15,10,3,-2,0
CCOC(=O)[C@@H]1[C@H]2COc3ccc(Br)cc3[C@@H]2N2C(=O)N(c3cccc(F)c3)C(=O)[C@@]12C,93*,1,4,-3,0
CC(C)Oc1cccc(C(=O)C2CCCN(Cc3ccc(Oc4ncccn4)cc3)C2)c1 (stereo not given),1,-22,1,6,43*
CCCNC(=O)C[C@H]1CC[C@H]2[C@H](COc3ccc(NS(=O)(=O)c4ccccc4C)cc3C(=O)N2C)O1,-2,-2,0,0,nt
COc1ccccc1-c1cnc2c(c1)C(=O)N([C@H](C)CO)C[C@@H](C)[C@H](CN(C)Cc1ccc(C(=O)O)cc1)O2,-4,23,-3,-12,0
O=C(CSc1nc2ccccc2c(=O)n1-c1ccc(F)cc1F)NC1CC1,-2,-14,0,5,43*
S=C1NCCN1CC1CCN(CCCC2CCCC2)CC1,72*,-8,-3,3,0
CCCC(=O)N1CCC2(CC1)CN(C(=O)CC)[C@@H](CO)c1c2c2ccc(OC)cc2n1C,6,1,-3,-1,0
COc1ccc(NC(=S)NCc2ccccn2)cc1OC,nt,3,-4,1,0
